Bioassay records as filed in PubChem BioAssay.
An excerpt weighted towards active compounds, which were near 10% of everything screened.
MmCpn inh – M. maripaludis TRiC chaperonin inhibition | purified Mm-Cpn ATPase, ADP Transcreener TR-FRET | Potency, µM (top dose mostly 76.9 µM), for inactives: top-dose activity, negative = inhibition, hits mostly inhibitors | 330,000 compounds, 0.031% hits; note: potency is the fitted concentration of half-maximal effect; nearly all actives have a fitted effect of over 80% in size
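Measured: ADP formation by purified Mm-CPN. Conditions: 25 nM protein, 10 uM ATP, Tris pH 7.4 with Mg2+, K+ and DTT, 37°C for 30 min. Detection: Transcreener HTRF after 30 min at room temperature.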
G9a inh – inhibitors of human histone lysine methyltransferase G9a; Q96KQ7; G9a H3K9 monomethylation, AlphaScreen, 2 h; Potency, µM (series often up to 102 µM), without a hit: at the highest dose activity, negative = inhibition, most hits filed as inhibitors; 350,000 compounds, 8.8% hits; AID 504332; note: potency is the fitted concentration of half-maximal effect; nearly all actives have a fitted effect of over 75% in size
Target sequence (Q96KQ7 913-1193 limits assumed): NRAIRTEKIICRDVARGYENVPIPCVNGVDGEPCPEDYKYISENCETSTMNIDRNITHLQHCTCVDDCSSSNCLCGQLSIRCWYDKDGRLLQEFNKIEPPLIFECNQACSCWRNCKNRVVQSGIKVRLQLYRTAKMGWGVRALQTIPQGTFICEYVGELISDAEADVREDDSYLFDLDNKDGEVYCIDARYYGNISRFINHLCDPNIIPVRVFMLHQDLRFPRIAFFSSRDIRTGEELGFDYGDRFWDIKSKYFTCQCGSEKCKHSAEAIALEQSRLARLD
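Readings reflect AlphaScreen signal from monomethyl-H3K9 antibody detection. HMT at 20 nM; substrate b-H3K9 500 nM; cofactor SAM 20 uM; 2 h RT reaction; compounds tested as titrations in qHTS with 15 min preincubation.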
PLK1 PBD inh – blocks phosphopeptide binding to human PLK1 polo-box domain; 360,000 compounds, 2.8% hits; P53350; Potency, µM, inactives show max response, negative = inhibition, usual class: inhibitors; Plk1 PBD binding of FITC phosphopeptide, fluorescence polarization; note: potency is the fitted concentration of half-maximal effect; series mostly up to about 57 µM; nearly all actives have a fitted effect of over 65% in size
CCT chaperon mod – modulators of cytosolic chaperonin (CCT/TRiC) activity | 360,000 compounds, 0.3% hits | purified chaperonin ATPase assay, HTRF ADP detection, 30 min | activity change, % (concentration not given with the values), hits read low; in the data active = activity change below about -30%
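TRiC (40 or 20 nM final, by batch activity) in 30 mM Tris pH 7.4, 100 mM KCl, 5 mM MgCl2, 1 mM DTT was treated with compound at 76 uM single dose, then 10 uM ATP, 30 min at 37 °C. ADP was read by HTRF Transcreener.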
VDR inh – blocks the human vitamin D receptor. Potency, µM, for the others: max response, negative = inhibition, hits mostly inhibitors. 400,000 compounds, 0.93% hits. AID 504847. VDR-SRC2-3 peptide fluorescence polarization, 2 h; note: potency is the fitted concentration of half-maximal effect
Target sequence (P11473 whole entry, looked up): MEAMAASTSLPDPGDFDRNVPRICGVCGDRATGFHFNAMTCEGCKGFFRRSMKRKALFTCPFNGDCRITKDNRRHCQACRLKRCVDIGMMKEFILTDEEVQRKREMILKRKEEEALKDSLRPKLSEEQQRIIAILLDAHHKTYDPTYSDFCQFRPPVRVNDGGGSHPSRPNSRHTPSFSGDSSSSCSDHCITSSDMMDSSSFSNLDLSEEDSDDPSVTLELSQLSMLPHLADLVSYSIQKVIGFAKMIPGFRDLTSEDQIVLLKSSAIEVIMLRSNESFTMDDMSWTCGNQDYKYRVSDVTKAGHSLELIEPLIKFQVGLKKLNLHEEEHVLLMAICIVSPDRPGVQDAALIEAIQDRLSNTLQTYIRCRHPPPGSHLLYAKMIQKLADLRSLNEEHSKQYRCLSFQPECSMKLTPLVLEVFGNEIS
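After 23 nl compound addition and a short centrifugation, plates sat for 2 hours at ambient temperature; polarization of fluorescence then indicated loss of VDR binding to peptide SRC2-3.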
Sfp PPTase inh – Sfp phosphopantetheinyl transferase inhibition. Q9F4F7. Potency, µM, without a hit: largest response in the series, negative = inhibition, actives largely listed as inhibitors. AID 1490. Biochemical Sfp PPTase activity, qHTS. 310,000 compounds, 3.5% hits;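 note: the enzyme is Sfp with the accession as filed and its product quenches rhodamine fluorescence; potency is the fitted concentration of half-maximal effect; 0% = enzyme reaction without inhibitor and -100% = no enzyme wells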
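After 15 min at room temperature with compound, 15 nM Sfp received 5 uM rhodamine-CoA plus 12.5 uM BHQ-2-ybbR (50 mM Hepes pH 7.6, 10 mM MgCl2). Rate came from the fluorescence difference over 30 min, ex 525/em 598 nm.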
An asterisk follows results filed as active; [ ] = dose if it differs, or a comment. Unless noted, calls come from the whole dose curve; as a rule, active = well fitted curve in the direction sought with a large enough effect; inconclusive = small, poorly fitted or top-dose-only effect, or another doubt; inactive = no such curve, though single readings can be large; an effect the other way counts as inactive or inconclusive. Unless noted, % is set by controls: 0 for no effect and ±100 for the full control effect.

How did CCOc1ccc(-n2c(C)nc3cc(C(=O)NC4CCCC4)ccc32)cc1 do in these assays?
G9a inh: inconclusive; VDR inh: 16%

What do the screens show for `CCN(C(=O)COC(=O)c1ccccc1NCc1ccco1)c1c(N)n(Cc2ccccc2)c(=O)[nH]c1=O`?
PLK1 PBD inh: 7%; CCT chaperon mod: 1; VDR inh: -7%

What do the screens show for `COc1ccc(C(=O)NNC2=NC(C)(C)Cc3ccccc32)cc1`?
MmCpn inh: -1%; G9a inh: -6%[59 µM]; PLK1 PBD inh: -11%; CCT chaperon mod: 1; VDR inh: -3%; Sfp PPTase inh: 9%

How did Fc1ccc(-c2ccc(/C=N\n3cnnc3)o2)cc1Cl do in these assays?
MmCpn inh: 0%; G9a inh: 2%[59 µM]; PLK1 PBD inh: -17%; CCT chaperon mod: -3; VDR inh: -13%; Sfp PPTase inh: -10%

How did C#CCOc1ccc(/C=C2/C(=O)NN(c3ccc(F)cc3)C2=O)cc1OC do in these assays?
MmCpn inh: -1%; G9a inh: 35µM*; PLK1 PBD inh: 12µM*; CCT chaperon mod: -4; VDR inh: -19%; Sfp PPTase inh: -20%

Results for CC(C)Oc1ccc(C2c3c(oc4ccccc4c3=O)C(=O)N2CCCN2CCOCC2)cc1 (stereo unspecified) ?
MmCpn inh: -1%; G9a inh: inconclusive; PLK1 PBD inh: -27%; CCT chaperon mod: 2; VDR inh: -2%; Sfp PPTase inh: -2%

Results for Cc1ccc(/C=C/C(=O)N2CCN(S(=O)(=O)c3c(C)c(C)cc(C)c3C)CC2)o1 ?
MmCpn inh: -1%; G9a inh: 7.9µM*; PLK1 PBD inh: -27%; CCT chaperon mod: -2; VDR inh: -49%; Sfp PPTase inh: 14µM*

What do the screens show for `C=CCN1C(=O)c2ccc(C(=O)N(CC)CC(=O)Nc3c(F)cccc3F)cc2C1=O`?
MmCpn inh: 0%; G9a inh: inconclusive; PLK1 PBD inh: -2%; CCT chaperon mod: 2; VDR inh: -2%

How did Cc1ccc(/C=C/c2onc(C)c2S(=O)(=O)N2CCC(C(=O)NCc3ccc(OC(C)C)cc3)CC2)cc1 do in these assays?
G9a inh: 6%[59 µM]; VDR inh: 11%

What do the screens show for `Cc1nnc(NC(=O)CN2C(=O)c3ccccc3S2(=O)=O)s1`?
MmCpn inh: 1%; G9a inh: 50µM*; PLK1 PBD inh: -2%; CCT chaperon mod: -1; VDR inh: 13%; Sfp PPTase inh: -28%

How did Cc1ccc(S(=O)(=O)SCCCSS(=O)(=O)c2ccc(C)cc2)cc1 do in these assays?
PLK1 PBD inh: 2.4µM*; CCT chaperon mod: 1; VDR inh: 50µM*

What do the screens show for `CCCCOc1cccc(C(=O)Nc2cc3nn(-c4ccc(F)cc4)nc3cc2C)c1`?
G9a inh: 5%[59 µM]; VDR inh: -17%

How did CCOC(=O)N1CCN(C(=O)c2ccc(CSc3ccc(Cl)cc3)cc2)CC1 do in these assays?
MmCpn inh: 3%; G9a inh: -3%; PLK1 PBD inh: 27µM*; CCT chaperon mod: -2; VDR inh: -7%; Sfp PPTase inh: inconclusive

Results for CCN1CCN(CCNC(=O)c2ccc3c(c2)N(Cc2ccc(F)cc2)C(=O)/C(=C/c2ccccc2)S3)CC1 ?
MmCpn inh: 1%; G9a inh: inconclusive; PLK1 PBD inh: 7%; CCT chaperon mod: 1; VDR inh: -3%; Sfp PPTase inh: 50µM*

What do the screens show for `CCOC(=O)Cn1c(=O)n(CC2CCCO2)c2nc(-c3ccc(C(C)C)cc3)nc(C(N)=O)c21` (stereo unspecified)?
G9a inh: -2%[59 µM]; VDR inh: -6%

How did COc1ccc(S(=O)(=O)n2nc(OC(=O)c3ccncc3)cc2N)cc1 do in these assays?
G9a inh: -128%[59 µM]; PLK1 PBD inh: 27µM*; CCT chaperon mod: 1; VDR inh: inconclusive; Sfp PPTase inh: -5%

How did O=[N+]([O-])c1ccccc1/C=C/C=N/N1CCCCC1 do in these assays?
MmCpn inh: 1%; G9a inh: 40µM*; PLK1 PBD inh: -4%; CCT chaperon mod: -1; VDR inh: -13%; Sfp PPTase inh: 19%

Results for CC/C(=C/c1sc2ccccc2[n+]1CC)SC ?
MmCpn inh: 0%; G9a inh: -19%[59 µM]; PLK1 PBD inh: -9%; CCT chaperon mod: -2; VDR inh: -19%; Sfp PPTase inh: -3%

What do the screens show for `COc1ccc(OC)c(-c2nc(Nc3ccccc3C)sc2CC(=O)O)c1`?
G9a inh: inconclusive; VDR inh: -15%

How did Cc1ccccc1NC(=O)c1nn(C)c(C(=O)Nc2ccccc2C)c1[N+](=O)[O-] do in these assays?
MmCpn inh: -5%; G9a inh: 6%; PLK1 PBD inh: -4%; CCT chaperon mod: -6; VDR inh: 2%; Sfp PPTase inh: 10%

What do the screens show for `Cc1[nH]c(=S)sc1Cc1ccc(Cl)c(Cl)c1`?
MmCpn inh: -13%; G9a inh: inconclusive; Sfp PPTase inh: inconclusive

What do the screens show for `O=C(Nc1nnc(C2CC2)s1)C1COc2ccccc2O1` (stereo unspecified)?
MmCpn inh: 0%; G9a inh: -10%; PLK1 PBD inh: -10%; CCT chaperon mod: -1; VDR inh: 0%; Sfp PPTase inh: 14%

What do the screens show for `Cn1c(-c2cccc([N+](=O)[O-])c2)cnc1NCc1cccc(F)c1`?
MmCpn inh: 0%; G9a inh: 25µM*; PLK1 PBD inh: -4%; CCT chaperon mod: -19; VDR inh: -9%; Sfp PPTase inh: -24%

Results for CN(C)c1ccc(CNC(=O)c2cccn2-c2nnc(N3CCCCC3)s2)cc1 ?
G9a inh: -43%[59 µM]; VDR inh: 0%

What do the screens show for `CC(C)OCCCn1c(=S)[nH]c2ncccc2c1=O`?
MmCpn inh: -3%; G9a inh: 50µM*; PLK1 PBD inh: -30%; CCT chaperon mod: -1; VDR inh: -17%; Sfp PPTase inh: -10%

Results for CCc1ccc(OCCNc2cc(N3CCNC(C)C3)ccc2[N+](=O)[O-])cc1 (stereo unspecified) ?
MmCpn inh: 0%; G9a inh: 4%[2.33 µM]; PLK1 PBD inh: 5%; CCT chaperon mod: -1; VDR inh: 8%

Results for NC(C(=O)O)C(O)c1ccc(O)c(O)c1 (stereo unspecified) ?
G9a inh: 1.1µM*; VDR inh: inconclusive; Sfp PPTase inh: 45µM*

Results for C=CCOC(=O)C1=C(C)NC(SCC(=O)Nc2nccs2)=C(C#N)C1c1cccs1 (stereo unspecified) ?
MmCpn inh: -1%; G9a inh: -35%; PLK1 PBD inh: 30µM*; CCT chaperon mod: -1; VDR inh: -15%; Sfp PPTase inh: 0%

How did CC1=NN(c2ccccc2)C(=O)/C1=C/c1c(O)n(-c2ccc(F)cc2)[nH]c1=O do in these assays?
MmCpn inh: 0%; G9a inh: 11µM*; PLK1 PBD inh: inconclusive; CCT chaperon mod: 2; VDR inh: -14%; Sfp PPTase inh: -15%
